# Test results taken from ChEMBL document CHEMBL3988442, “University of Dundee, Small-Polar-MMV Screening Library” (2021).
# For some assays here: Entries with a potency or affinity are not part of this list.
# Key:
# Set-up in all cases: scale not given: direction of the effect not stated beside the values
# [1] = biological target: Protein translocase subunit SecA (Escherichia coli (strain K12)) (UniProt P10408); assay: Assay to Identify E. coli SecA ATPase Inhibitors; format: functional; settings: 30 µM
# Protein translocase subunit SecA (Escherichia coli (strain K12)), sequence (P10408 whole entry): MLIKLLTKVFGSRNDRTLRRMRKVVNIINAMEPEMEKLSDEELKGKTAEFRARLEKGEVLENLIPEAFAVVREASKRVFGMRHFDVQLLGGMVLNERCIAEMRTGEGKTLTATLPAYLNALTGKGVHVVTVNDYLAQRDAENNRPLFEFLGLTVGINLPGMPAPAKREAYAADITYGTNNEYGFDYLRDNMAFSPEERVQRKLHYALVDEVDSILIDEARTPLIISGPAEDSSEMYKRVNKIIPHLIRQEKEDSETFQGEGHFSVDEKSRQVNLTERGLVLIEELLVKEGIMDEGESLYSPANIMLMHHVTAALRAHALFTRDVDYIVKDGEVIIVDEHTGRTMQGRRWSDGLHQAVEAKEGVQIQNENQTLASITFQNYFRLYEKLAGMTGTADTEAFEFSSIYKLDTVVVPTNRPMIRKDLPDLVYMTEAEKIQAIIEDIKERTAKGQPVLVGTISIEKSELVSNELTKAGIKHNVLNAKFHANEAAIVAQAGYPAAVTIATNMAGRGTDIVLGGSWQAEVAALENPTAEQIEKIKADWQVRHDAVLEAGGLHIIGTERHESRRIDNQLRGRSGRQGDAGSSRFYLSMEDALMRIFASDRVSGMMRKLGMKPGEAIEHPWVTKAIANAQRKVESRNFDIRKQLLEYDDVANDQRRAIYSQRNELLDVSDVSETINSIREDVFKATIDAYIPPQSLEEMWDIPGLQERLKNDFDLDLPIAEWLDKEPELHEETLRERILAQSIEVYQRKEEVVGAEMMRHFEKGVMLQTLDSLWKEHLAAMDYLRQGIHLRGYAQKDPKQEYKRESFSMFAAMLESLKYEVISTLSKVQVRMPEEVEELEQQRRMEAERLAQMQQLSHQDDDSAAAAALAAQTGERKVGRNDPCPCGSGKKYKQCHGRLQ
# [2] = biological target: T1, Ubiquitin-activating enzyme e1, putative (Leishmania donovani (strain BPK282A1)) (UniProt E9BSI1); assay: Leishmania donovani Ubiquitin Activating Enzyme (LdE1); format: functional; settings: 30 µM
# T1 sequence (whole entry): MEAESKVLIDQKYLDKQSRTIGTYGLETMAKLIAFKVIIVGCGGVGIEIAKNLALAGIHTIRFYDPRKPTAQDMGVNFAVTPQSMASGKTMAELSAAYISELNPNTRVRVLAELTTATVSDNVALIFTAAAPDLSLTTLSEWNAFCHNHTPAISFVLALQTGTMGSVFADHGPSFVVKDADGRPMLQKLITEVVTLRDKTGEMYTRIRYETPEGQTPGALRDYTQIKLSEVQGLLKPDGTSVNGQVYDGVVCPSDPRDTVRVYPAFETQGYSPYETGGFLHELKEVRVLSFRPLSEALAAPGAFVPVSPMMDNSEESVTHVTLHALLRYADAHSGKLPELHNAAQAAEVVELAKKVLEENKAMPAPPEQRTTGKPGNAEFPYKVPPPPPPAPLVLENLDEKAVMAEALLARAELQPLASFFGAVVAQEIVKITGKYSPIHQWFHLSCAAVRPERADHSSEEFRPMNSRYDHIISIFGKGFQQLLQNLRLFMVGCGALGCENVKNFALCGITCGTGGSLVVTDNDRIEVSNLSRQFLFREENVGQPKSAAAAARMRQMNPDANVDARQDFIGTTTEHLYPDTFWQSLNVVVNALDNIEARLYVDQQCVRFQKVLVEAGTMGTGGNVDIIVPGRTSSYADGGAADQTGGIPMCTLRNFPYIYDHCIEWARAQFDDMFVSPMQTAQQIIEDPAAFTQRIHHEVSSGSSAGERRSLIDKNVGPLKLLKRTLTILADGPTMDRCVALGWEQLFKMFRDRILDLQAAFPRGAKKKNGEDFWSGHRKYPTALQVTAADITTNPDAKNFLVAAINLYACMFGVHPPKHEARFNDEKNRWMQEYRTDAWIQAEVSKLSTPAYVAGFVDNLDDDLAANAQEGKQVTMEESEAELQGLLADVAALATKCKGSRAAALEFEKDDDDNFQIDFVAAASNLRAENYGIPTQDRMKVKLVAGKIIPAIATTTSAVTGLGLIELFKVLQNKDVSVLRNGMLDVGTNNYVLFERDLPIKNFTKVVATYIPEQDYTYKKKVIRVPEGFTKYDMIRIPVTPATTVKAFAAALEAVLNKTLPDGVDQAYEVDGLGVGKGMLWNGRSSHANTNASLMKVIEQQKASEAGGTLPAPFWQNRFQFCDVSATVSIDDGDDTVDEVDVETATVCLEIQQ
# [3] = biological target: AMP-activated protein kinase, AMPK (Homo sapiens) (UniProt P54646+O43741+P54619+Q9UGJ0+Q9Y478+Q13131+Q9UGI9); assay: AMP-dependent Kinase enzyme assay. An in vitro enzyme assay that detects ADP turnover that is directly proportional to AMPK activity. This uses naive AMPK that is activated during the assay with MK-8722; format: functional; settings: 30 µM
# [4] = biological target: Sialic acid-binding Ig-like lectin 9 (Homo sapiens) (UniProt Q9Y336); assay: Hs-Siglec9 ALPHAscreen SOP 20170721; settings: 10 µM
# Sialic acid-binding Ig-like lectin 9 (Homo sapiens), sequence (Q9Y336 whole entry): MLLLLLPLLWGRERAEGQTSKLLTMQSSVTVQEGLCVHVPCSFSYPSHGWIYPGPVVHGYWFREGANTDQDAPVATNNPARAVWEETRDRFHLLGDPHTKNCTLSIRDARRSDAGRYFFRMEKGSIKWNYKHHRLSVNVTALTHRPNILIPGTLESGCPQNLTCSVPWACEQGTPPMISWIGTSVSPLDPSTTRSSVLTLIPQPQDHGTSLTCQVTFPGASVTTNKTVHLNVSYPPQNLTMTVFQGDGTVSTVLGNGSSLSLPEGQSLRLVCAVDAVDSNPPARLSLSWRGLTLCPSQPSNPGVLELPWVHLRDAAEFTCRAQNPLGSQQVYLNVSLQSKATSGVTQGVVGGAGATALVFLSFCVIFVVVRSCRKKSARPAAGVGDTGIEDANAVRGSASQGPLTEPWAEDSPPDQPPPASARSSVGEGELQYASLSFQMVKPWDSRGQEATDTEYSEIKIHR
# Trypanosoma cruzi = assay: Trypanosoma cruzi phosphomannomutase and mannose-1-phosphate guanylyltransferase assay; format: functional; settings: 10 µM
# [5] = biological target: T2, Arginase-2, mitochondrial (Homo sapiens) (UniProt P78540); assay: in vitro enzyme assay to detect the production of urea directly proportional to the activity of Arginase II; format: functional; settings: 33.3 µM; further: in the data most compounds retested in dose-response had high values
# T2 sequence (whole entry): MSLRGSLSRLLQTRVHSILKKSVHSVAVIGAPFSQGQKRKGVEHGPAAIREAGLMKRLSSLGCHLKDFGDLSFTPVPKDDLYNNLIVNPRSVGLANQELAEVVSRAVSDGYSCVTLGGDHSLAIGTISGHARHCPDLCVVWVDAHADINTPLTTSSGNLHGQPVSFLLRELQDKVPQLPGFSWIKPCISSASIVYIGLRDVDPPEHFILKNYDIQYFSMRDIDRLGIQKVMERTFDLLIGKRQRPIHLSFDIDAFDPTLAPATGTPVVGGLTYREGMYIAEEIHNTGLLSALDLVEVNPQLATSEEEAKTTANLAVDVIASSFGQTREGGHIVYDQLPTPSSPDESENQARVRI
# [6] = biological target: T3, Proteasome subunit beta (Trypanosoma cruzi) (UniProt O96673); assay: Trypanosoma cruzi proteasome chymotrypsin-like activity (TcProtChymo) assay.; further: in the data most compounds retested in dose-response had high values; format: functional; settings: 9.37 µM
# T3 sequence (whole entry): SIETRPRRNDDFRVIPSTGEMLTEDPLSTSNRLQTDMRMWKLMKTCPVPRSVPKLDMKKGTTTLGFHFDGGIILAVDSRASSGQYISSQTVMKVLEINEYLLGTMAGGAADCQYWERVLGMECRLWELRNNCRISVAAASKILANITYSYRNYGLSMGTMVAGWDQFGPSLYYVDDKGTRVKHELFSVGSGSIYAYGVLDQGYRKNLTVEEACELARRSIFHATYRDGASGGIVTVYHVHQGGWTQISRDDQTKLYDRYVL
# Homo sapiens = species on record: Homo sapiens; assay: To identify inhibition of the IFN signalling (Jak-Stat) pathway via expression of an eGFP reporter gene under the control of an IFN-stimulated response element (ISRE) containing MxA promoter.; format: functional; settings: 30 µM
# [7] = biological target: T4, Tyrosyl-tRNA synthetase, putative (Trypanosoma cruzi (strain CL Brener)) (UniProt Q4DSP6); assay: Trypanosoma cruzi tyrosyl tRNA synthetase (TcYRS) _High Tyrosine SOP; format: functional; settings: 30 µM; further: in the data most compounds retested in dose-response had high values
# T4 sequence (whole entry): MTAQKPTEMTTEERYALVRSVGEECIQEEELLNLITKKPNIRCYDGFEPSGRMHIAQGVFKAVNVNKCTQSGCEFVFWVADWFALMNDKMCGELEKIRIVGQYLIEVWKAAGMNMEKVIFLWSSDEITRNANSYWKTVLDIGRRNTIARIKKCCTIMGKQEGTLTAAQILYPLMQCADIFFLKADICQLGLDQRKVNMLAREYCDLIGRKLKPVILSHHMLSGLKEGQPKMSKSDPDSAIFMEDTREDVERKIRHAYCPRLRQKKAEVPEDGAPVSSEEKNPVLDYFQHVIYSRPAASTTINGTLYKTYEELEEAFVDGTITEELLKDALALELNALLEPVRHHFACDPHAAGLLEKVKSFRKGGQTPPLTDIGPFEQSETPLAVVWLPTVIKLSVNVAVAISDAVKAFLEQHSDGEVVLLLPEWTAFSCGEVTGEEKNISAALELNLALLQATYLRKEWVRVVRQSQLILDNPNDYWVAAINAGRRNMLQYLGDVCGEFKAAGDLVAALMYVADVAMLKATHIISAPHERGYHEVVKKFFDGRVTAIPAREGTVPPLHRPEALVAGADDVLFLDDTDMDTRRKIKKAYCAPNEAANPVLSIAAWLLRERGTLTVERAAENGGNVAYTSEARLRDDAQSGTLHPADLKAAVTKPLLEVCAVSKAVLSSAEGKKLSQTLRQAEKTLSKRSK
# [8] = biological target: T4, Tyrosyl-tRNA synthetase, putative (Trypanosoma cruzi (strain CL Brener)); assay: Trypanosoma cruzi tyrosyl tRNA synthetase (TcYRS) SOP; format: functional; settings: 30 µM
# [9] = biological target: Chromo domain-containing protein 1 (Saccharomyces cerevisiae (strain ATCC 204508 / S288c) (Baker's yeast)) (UniProt P32657); assay: ScCHD-1 Enzyme Inhibition Assay; format: functional; settings: 30 µM; further: in the data most compounds retested in dose-response had high values
# Chromo domain-containing protein 1 (Saccharomyces cerevisiae (strain ATCC 204508 / S288c) (Baker's yeast)), sequence (P32657 whole entry, the tested form may be a part): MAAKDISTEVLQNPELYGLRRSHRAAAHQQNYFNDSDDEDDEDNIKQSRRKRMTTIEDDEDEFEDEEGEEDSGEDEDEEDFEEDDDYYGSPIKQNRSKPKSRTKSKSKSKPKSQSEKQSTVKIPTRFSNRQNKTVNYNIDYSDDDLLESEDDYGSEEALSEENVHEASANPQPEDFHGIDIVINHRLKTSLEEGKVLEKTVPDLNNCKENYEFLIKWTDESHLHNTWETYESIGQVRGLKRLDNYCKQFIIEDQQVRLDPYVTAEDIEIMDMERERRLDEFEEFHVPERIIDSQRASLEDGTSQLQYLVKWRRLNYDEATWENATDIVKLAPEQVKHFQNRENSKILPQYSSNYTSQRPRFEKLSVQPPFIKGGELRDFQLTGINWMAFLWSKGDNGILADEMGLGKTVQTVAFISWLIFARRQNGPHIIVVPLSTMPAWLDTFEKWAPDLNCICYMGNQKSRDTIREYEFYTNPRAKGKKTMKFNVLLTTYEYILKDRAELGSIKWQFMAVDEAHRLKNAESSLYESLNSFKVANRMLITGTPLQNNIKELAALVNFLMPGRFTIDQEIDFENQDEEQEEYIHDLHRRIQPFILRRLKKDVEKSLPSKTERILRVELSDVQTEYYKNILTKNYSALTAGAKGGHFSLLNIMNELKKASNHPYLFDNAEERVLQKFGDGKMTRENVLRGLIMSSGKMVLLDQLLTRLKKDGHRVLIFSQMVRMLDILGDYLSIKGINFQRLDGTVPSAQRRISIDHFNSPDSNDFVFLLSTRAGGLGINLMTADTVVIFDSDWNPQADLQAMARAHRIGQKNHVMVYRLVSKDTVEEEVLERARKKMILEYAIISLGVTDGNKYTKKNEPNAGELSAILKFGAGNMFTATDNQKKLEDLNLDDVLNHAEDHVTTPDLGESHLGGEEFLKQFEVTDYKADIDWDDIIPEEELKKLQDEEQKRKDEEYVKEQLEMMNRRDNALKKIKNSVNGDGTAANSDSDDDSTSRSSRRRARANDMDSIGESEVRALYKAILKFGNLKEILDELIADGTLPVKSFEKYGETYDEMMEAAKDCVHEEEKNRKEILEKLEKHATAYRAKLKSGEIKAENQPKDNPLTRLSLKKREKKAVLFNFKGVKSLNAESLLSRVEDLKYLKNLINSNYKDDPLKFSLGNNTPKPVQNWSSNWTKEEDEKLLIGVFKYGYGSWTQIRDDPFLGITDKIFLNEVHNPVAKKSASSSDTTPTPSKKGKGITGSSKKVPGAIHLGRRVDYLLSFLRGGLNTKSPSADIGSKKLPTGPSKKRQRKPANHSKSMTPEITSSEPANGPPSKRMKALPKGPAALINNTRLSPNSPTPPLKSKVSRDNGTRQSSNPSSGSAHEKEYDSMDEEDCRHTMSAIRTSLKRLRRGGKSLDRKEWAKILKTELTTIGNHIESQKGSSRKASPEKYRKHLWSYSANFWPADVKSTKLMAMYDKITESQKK
SMILES,Percent Effect [1],Percent Effect [2],Percent Effect [3],Percent Effect [4],Percent Effect (Trypanosoma cruzi),Percent Effect [5],Percent Effect [6],Percent Effect (Homo sapiens),Percent Effect [7],Percent Effect [8],Percent Effect [9]
CC(C)n1ncc2c1NC(=O)CC21C(=O)Nc2c(Cl)cc(Cl)cc21 (stereo unspecified),-1.94%,6.67%,3.17%,6.18%,-0.197%,-9.33%,1.29%,13.3%,2.12%,10.3%,-4.48%
Cn1ncc2c1C(COCC1CC1)CN(Cc1ccoc1)C2 (stereo unspecified),-1.65%,18.9%,1.61%,-6.93%,2.83%,9.87%,23.8%,27.7%,5.41%,20.5%,2.77%
O=C(c1cccc2c1OCO2)N1CCCC(n2cccn2)C1 (stereo unspecified),-4.91%,2.7%,-10.6%,1.58%,-5.94%,-1.2%,8.29%,10.5%,0.493%,3.7%,-1.47%
CC(C)S(=O)(=O)N1CCC(c2cc3n(n2)[C@@H](C(F)(F)F)C[C@@H](C)N3)C1 (stereo partly specified),-0.301%,5.33%,-46.3%,0.653%,4.13%,-1.63%,5.02%,9.18%,4.25%,6.41%,-0.108%
O=C1CC[C@H]2[C@H](CCN2C(=O)C2CCOCC2)N1Cc1ccncc1,-2.75%,22.7%,-7.93%,0.426%,2.95%,-3.35%,17.7%,-2.05%,6.35%,15.4%,-9.4%
CCN(CC)C(=O)CCn1ncc2c(Cl)cccc21,-0.381%,1.33%,3.83%,7.06%,-5.89%,-17.1%,16.1%,0.421%,0%,2.56%,-11.2%
CN(C)CC1CN(C(=O)NCc2ccccc2)Cc2nccn2C1 (stereo unspecified),-2.59%,13.7%,-1.1%,4.01%,-1.59%,-3.19%,5.39%,3.73%,3.12%,6.17%,1.81%
O=C(NCC1CC1)C1CN(C(=O)c2cccnc2)CC12CCOCC2 (stereo unspecified),-0.919%,13%,2.21%,6.47%,-0.296%,-0.645%,13.6%,18.6%,5.29%,14.1%,-4.19%
COCCNS(=O)(=O)c1ccc2c(c1)CCN(C(=O)c1cncn1C)C2,-1.62%,6.94%,-17.1%,2.73%,-1.46%,6.62%,22.1%,6.15%,7.37%,10.3%,-2.12%
Cc1ccc(OCCC(=O)NC2CCc3nc(C)cn3C2)cc1 (stereo unspecified),-3.65%,5.26%,5.43%,5.54%,0.0974%,-4.73%,14.7%,15.1%,3.19%,10.4%,-1.61%
COc1cccc(CC(=O)N2CCc3ncnc(NC(C)C)c3CC2)c1,-5.16%,-18.9%,0.899%,-4.76%,-3.42%,-0.319%,7.38%,12.2%,3.24%,7.69%,0.23%
CN1CCOC(CNCc2cccc(OCc3ccccn3)c2)C1 (stereo unspecified),-5.11%,5.06%,-8.27%,12.2%,3.87%,-1.9%,-4.18%,-5.19%,7.39%,11.4%,-2.11%
CC(Cn1cccn1)NC(=O)Nc1ccc(N(C)C)nc1 (stereo unspecified),-4.33%,1.39%,-12.7%,-12%,-7.09%,0.883%,22.3%,10.8%,1.05%,-2.56%,-1.82%
Cc1cnn(CC2CCCN2C(=O)c2cc3ccccc3[nH]c2=O)c1 (stereo unspecified),-8.51%,7.79%,-12.6%,-10%,-5.97%,-1.9%,8.49%,15%,1.91%,7.06%,-15.3%
CCc1nc(C2CCCN(C(=O)c3cccc4cn[nH]c34)C2)no1 (stereo unspecified),-7.64%,5.41%,1.19%,7.35%,-6.41%,-2.77%,6.64%,19.4%,2.97%,1.22%,3.58%
CC(CNC(=O)c1ccc(F)cc1Cl)N1CCCC1 (stereo unspecified),-1.76%,9.72%,4.21%,-4.19%,-2.82%,6.18%,20.4%,-9.11%,3.16%,5.13%,-0.608%
